Here are results for 101 compounds from PubChem BioAssay AID833 (The Scripps Research Institute Molecular Screening Center, 2007).

In all, about 16,000 compounds went through this assay and about 80 (0.5%) were called active. The sample as a whole holds a higher share of actives than the screen did. Unmarked numbers belong to inactive results. No stated cut-off is given here; in the data, active means activation above about 15%; inactive means the rest.

Sequence of Galanin receptor type 2 (Rattus norvegicus) (O08726 whole entry, looked up): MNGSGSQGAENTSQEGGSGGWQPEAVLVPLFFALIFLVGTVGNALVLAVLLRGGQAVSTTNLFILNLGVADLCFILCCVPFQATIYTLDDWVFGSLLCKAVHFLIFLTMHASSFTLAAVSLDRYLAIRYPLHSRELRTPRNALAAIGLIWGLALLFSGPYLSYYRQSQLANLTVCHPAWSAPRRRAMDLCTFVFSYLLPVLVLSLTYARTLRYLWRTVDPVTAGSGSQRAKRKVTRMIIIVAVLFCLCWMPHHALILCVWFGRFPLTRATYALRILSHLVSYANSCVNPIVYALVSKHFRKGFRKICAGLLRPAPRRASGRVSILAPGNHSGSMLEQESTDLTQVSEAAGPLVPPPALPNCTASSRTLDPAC

The assay has as its target Galanin receptor type 2 (Rattus norvegicus) (UniProt O08726). In words: agonists of rat galanin receptor 2 (GALR2) (AID 833). The settings on record: cell-based GALR2 agonist screen; at 10 µM; active compounds read high.
As to `Cc1cccc(-c2noc(NC(=O)O/N=C/c3ccccc3)n2)c1`, the activation is -3.45%. The result for `Cc1[nH]n(C)c(=O)c1C(=O)c1c(-c2c(Cl)cccc2Cl)noc1C` reads -6.37%; that for `O=C1C2C3C=CC(O3)C2C(=O)N1OCc1ccc(OC(F)(F)F)cc1` (stereo unspecified), -2.8%; that for `Cc1cc(C)nc(N/C=C(\C#N)S(=O)(=O)c2ccc(Cl)cc2)n1`, -7.71%.

With `CS(=O)(=O)/N=C(\N)c1ccncc1`, the activation was -6.47%.

With `Cc1ccc(SCC(=O)Nc2ccc(F)cc2F)cc1`, the activation is -5.06%. The result for `O=C(Cc1cc(F)cc(F)c1)n1nccc1-c1cccs1` reads -4.48%. The result for `COc1ccc2c(c1)CCCC2=Nc1ccccc1C(F)(F)F` reads -6.48%; that for `O=S(=O)(O)c1ncccn1`, -6.4%.

`CSc1sc(C(=O)Nc2cccc(C(F)(F)F)c2)cc1S(=O)(=O)C(C)C`: the activation is -6.93%. The result for `COc1cccc(/C=C2\SC(=S)C(N)C2=O)c1OC` (stereo unspecified) reads -1.21%; that for `CS/C(=N\S(=O)(=O)c1ccccc1)NNc1ccccc1`, -3.17%; that for `N#Cc1ccc(N2CCSCC2)cc1[N+](=O)[O-]`, -4.09%. Under `Cc1oc(C(C)(C)C)cc1C(=O)NC1Cc2ccccc2C1` stands -2.8%; under `CCOC(=O)NC(=S)NC12CC3CC(CC(C3)C1)C2`, -2.11%; under `CN(C)CCC(O)c1ccc2c(c1)OCCCCO2` (stereo unspecified), -8.25%. With `O=C(Nc1ccc(C(F)(F)F)cc1)Nc1ccccc1C(=O)O`, the activation was -8.04%. Turning to `CC(=O)/C(=C\N(C)C)c1ncccc1[N+](=O)[O-]`, the activation is -5.71%. `C=C(C)c1cccc(C(C)(C)NC(=O)CC(C)=O)c1`: the activation is -4.52%.

With `Cc1onc(-c2ccccc2Cl)c1NC(=O)N1c2ccc(F)cc2CCC1C` (stereo unspecified), the activation was -4.64%. In the case of `CCOC(=O)C(=CNNc1ccc(C(=O)O)cc1[N+](=O)[O-])C(=O)OCC`, the activation is -6.55%. The result for `CC1(C)CC(=O)C=C(N2CCOCC2)C1` reads -5.82%; that for `N/C(=N\OC(=O)c1ccc([N+](=O)[O-])o1)c1ccc(OCc2ccc(Cl)cc2)c(Cl)c1`, -4.76%. The result for `O=c1[nH]c2ccccc2s1` reads -3.62%. For `COC(=O)c1ccc2snnc2c1`, the activation was -2.44%. The result for `Cc1ccc(N(C)NC(=O)Nc2ccc(Cl)cc2)nn1` reads -6.34%; that for `COC(=O)c1cc(OC)c(OC)cc1NC(=O)c1ccccc1C(=O)O`, 0.04%. Under `COC(=O)c1cc(OC)c(OC)cc1NS(=O)(=O)c1ccsc1C(=O)OC` stands -7.2%; under `N/N=c1/nc2sccn2c2ncccc12`, -4.92%. Take `CN1CCN(c2ccc(NC(=O)c3ccccc3)cc2)CC1`: the activation is -7.3%. Under `O=C1NCCN1CCNS(=O)(=O)c1cc(Cl)sc1Cl` stands -5.62%. The result for `Cc1c(NC(=S)Nc2ccccc2)c(=O)n(-c2ccccc2)n1C` reads -1.67%; that for `COc1ccc(CCNC(=O)c2ccccc2-c2ccccc2C(=O)O)cc1OC`, -7.28%. Under `CN([C@H]1CCN2CCc3ccccc3C2C1)S(C)(=O)=O` (stereo partly specified) stands -4.21%; under `COC(=O)c1ccc(/C=C2\C(=O)Nc3ccccc32)n1-c1ccc(F)cc1`, 2.14%.

Turning to `Cc1ccc(OC(=O)c2cccc([N+](=O)[O-])c2)c(Br)c1`, the activation is 1.69%. The result for `Cc1ccc(S(C)(=O)=NC(=O)NS(=O)(=O)Oc2ccc(Cl)cc2Cl)cc1` (stereo unspecified) reads -1.36%; that for `Cc1ccc(NC(=O)c2ccccc2NC(=O)c2ccccc2)cc1`, -2.58%; that for `CC(C)S(=O)(=O)c1cscc1N/C=C(/C#N)C(=O)c1cccs1`, -2.65%. The result for `Cc1nc(-c2ncc(-c3ccccc3)o2)c(C(F)(F)F)o1` reads -5.66%; that for `O=C(Nc1ccccc1N1CCOCC1)NC1CCN(C(=O)OCc2ccccc2)CC1`, -4.03%. Under `CSc1n[nH]c(=O)n1-c1cccc(C(F)(F)F)c1` stands -7.62%; under `COc1cccc2c1c(NS(=O)(=O)c1cn(C)cn1)nn2C`, -5.19%. For the compound `CC(C)(C)NC(=O)NCC(c1ccc[nH]1)C(F)(F)F` (stereo unspecified), the activation is -6.65%. Under `Cc1onc(-c2ccccc2)c1C(=O)Nc1ccc(/C(C#N)=C/c2ccccn2)cc1` stands -2.22%. `COc1cc(NC(=O)c2ncc(C(F)(F)F)cc2Cl)c(C(=O)O)cc1OC`: the activation was -7.07%.

Consider `CCOc1ccc(C(N)=O)c(SCC(=O)O)c1`, for which the activation is -10.1%.

With `Cc1cc(Cl)ccc1NC(=S)NNC(=S)Nc1ccc(F)cc1`, the activation was -1.79%. Turning to `Cn1cnnc1SC/C=C/c1ccccc1`, the activation is -6.61%. Turning to `N#Cc1ccc(N2CCN(C(=O)c3ccco3)CC2)cc1`, the activation was -9.07%. Regarding `COC(=O)C1=C(c2ccccc2)C(c2ccccc2)=C(C(=O)OC)C1=O`, the activation was -1.25%. Consider `Oc1[nH]c2ccc(F)cc2c1N=NC(=S)NC1CC2C=CC1C2` (stereo unspecified), for which the activation is -9.63%. Under `N#Cc1sccc1Br` stands -7.39%; under `CC(=O)c1ccc(NC(=O)OC2CCSC2)cc1` (stereo unspecified), -4.49%; under `N/C(=N\O)c1ccc2nonc2c1`, -8.97%. Under `COC(=O)/C(=C/c1ccccc1)c1ccccc1` stands -1.48%. Take `COC(=O)c1sccc1S(=O)(=O)Nc1ccccc1Sc1ncnc2c(C)csc12`: the activation is -5.48%. Under `CC1=C(C(=O)O)N2C(=O)[C@H](NC(=O)[C@@H](N)c3ccccc3)C2SC1` (stereo partly specified) stands 22.8% (active); under `CSC(=CC(=O)c1cccs1)SC`, -10.2%. In the case of `O=C(Nn1cnnc1)c1ccc([N+](=O)[O-])cc1`, the activation is -2.79%. As to `CC(C)N(C(=O)c1ccc(-c2ccccc2F)cc1)C(C)C`, the activation is -5.45%. On to `Cc1onc(C(=O)NN)c1-c1csc(COc2ccccc2)n1`, for which the activation was -4.77%. Under `COc1ccc(C(=O)NNC(=O)c2c(OC)cc(C(F)(F)F)cc2C(F)(F)F)cc1` stands -1.51%. Under `COC(=O)c1ccsc1NC(C)=O` stands -5.28%; under `N#CC1(C#N)C(c2ccc(Cl)c(Cl)c2)C1(C#N)C#N`, -8.55%. Under `O=C(NC(=O)c1ccno1)Nc1ccccc1Cl` stands -3.51%; under `CNC(=S)NNC(=O)CSc1cccs1`, -6.57%; under `Cc1cc(S(=O)(=O)O/N=C(\N)c2snnc2C)cc(C)c1F`, -5.04%. Take `c1ccc(CN2CCN(Cn3nnc4ccccc43)CC2)cc1`: the activation was -4.65%. `CCc1ccnc(NS(=O)(=O)c2ccc3c(c2)OCCO3)c1`: the activation was -1.48%.

`O=c1[nH]c2c(=O)[nH]c(=S)[nH]c2nc1/C=C(\O)c1ccccc1`: the activation is -5.76%.

As for `O=C(NC1Cc2ccccc2C1)c1nnc(-c2ccccc2)o1`, the activation was -5.35%. For `CSc1nsc(SC)c1C(=O)Nc1cc(C(F)(F)F)cc(C(F)(F)F)c1`, the activation is -4.92%. Under `CCOC(=O)c1cc(CC)sc1NC(=O)c1cccnc1Oc1ccccc1` stands -8.18%. The result for `Cc1onc(-c2ccccc2)c1CNS(=O)(=O)c1ccc(-c2ccccn2)s1` reads -9.42%; that for `CN(C)C(=O)Nc1ccc(C(C)(C)C)cc1`, -6.41%. The result for `CS(=O)(=O)c1csc(C(=O)NCc2cccnc2)c1Cl` reads -6.55%.

Turning to `CCOC(=O)Cn1cc(Cl)ccc1=O`, the activation is -2.49%.

With `CC(C)(C)NC(=O)[C@@H]1C[C@@H]2CCCC[C@@H]2CN1C(=O)c1ccno1`, the activation was -7.29%. Consider `Cc1noc(C)c1S(=O)(=O)Nc1cc(C(F)(F)F)ccc1N1CCOCC1`, for which the activation is -7.12%. For `O=C1C=C(c2ccccc2)CN(C2CCCCC2)C1=O`, the activation is -2.8%. The result for `COC(=O)c1c(C)noc1-c1ccno1` reads -5.48%; that for `Cc1cc(-c2nc(C(=O)NN3CCCCC3)cs2)no1`, -7.49%. Under `c1ccc2c(-c3csc(-c4ccc5c(c4)OCCO5)n3)csc2c1` stands -9.38%; under `O=C(Nc1ccc(OC(F)F)cc1)Nc1coc(-c2ccccc2)c1`, -4.63%. As to `O=C(NCc1csc(-c2cccs2)n1)Nc1ccccc1-c1ccccc1`, the activation is -9.54%. The result for `CN(NC(=O)c1ccc(Cl)s1)c1cnn(-c2cc(Cl)cc(Cl)c2)c(=O)c1Cl` reads -2.83%; that for `CCOC(=O)C(=CNc1ccc2n[nH]nc2c1)C(=O)OCC`, -1.04%; that for `Cc1oc(-c2ccc(Cl)cc2)cc1C(=O)O/N=C(\N)Cc1nc2cccnc2n1C1CC1`, -4.62%. On to `Cc1nnsc1-c1nnc(SCC(=O)c2ccc3c(c2)OCO3)n1C1CC1`, for which the activation is -3.99%.

Regarding `CCOc1ccc(NC(=S)N2CCC(c3ccccc3OC)CC2)cc1`, the activation is -6.67%. Under `Cc1c(CC(=O)Oc2ccc([N+](=O)[O-])cc2)sc2ccc(Cl)cc12` stands -2.58%; under `NS(=O)(=O)c1cc(Br)ccc1I`, -1.14%. Under `CCOC(=O)C/C(N)=C(\C#N)C(=O)OCC` stands -2.73%; under `Cc1noc(C)c1C(=O)c1c(C)[nH]n(-c2ccccc2)c1=O`, -4.7%. The result for `Cc1onc(-c2ccccc2)c1CNS(=O)(=O)c1ccc2c(c1)OCCN2C` reads -3.66%.

Turning to `Cn1c(SCC(=O)c2ccc(Cl)cc2)nnc1-c1cnccc1C(F)(F)F`, the activation was -8.49%. Under `CCCN(CCC)S(=O)(=O)c1ccc(C(=O)N2CC3CCC(CC3)C2)cc1` stands -5.35%; under `N#Cc1ccc(-c2csc(COc3ccccc3Cl)n2)cc1`, 34% (active); under `O=C(c1cnn(-c2ccc(Cl)cc2)n1)c1cccs1`, -6.45%. Under `Cc1ccc(Sc2cc(C)c(C)cc2N)c(C)c1` stands -6.96%.
